Assay [1] can be described thus: E. coli DRC41 culture turbidity changes, primary screen, E. coli filamentation inducer project, strain DRC41, OD650, 48 h (AID 1152).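 Also: E. coli MC1000 strain DRC41 lacking acrAB efflux pump and sulA.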 Conditions: E. coli DRC41 (acrAB sulA), higher = more signal, called active from +8 up or from −8 down.
Assay [2] is described as follows: small-molecule binders of probe aLefty1, primary screen, biochemical, small-molecule microarray, 635/667 nm fluorescence (AID 1153).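 Also: score merges spot fluorescence with signal-to-noise ratio from the scanned slide images.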 To be noted: higher = more signal.
Assay [3] is described as follows: PSAC antagonists in infected red cells, primary screen, cell-based, P. falciparum Indochina, OD700, 1 h (AID 1154). Conditions: P. falciparum Indochina infected RBC osmotic lysis, higher = more signal, called active from +8 up or from −8 down.
The nature of assay [4]: PSAC antagonists in infected red cells, primary screen, cell-based, P. falciparum Indochina, OD700, 2 h (AID 1155).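 Also: lysis reports solute entry through the parasite surface anion channel PSAC; channel blockers reduce lysis of infected cells.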 To be noted: P. falciparum Indochina infected erythrocytes, osmotic lysis OD700; higher = more signal, called active from +8 up or from −8 down.
The nature of assay [5]: osmotic lysis modulators in infected erythrocytes, primary screen, PSAC antagonist project, cell-based, P. falciparum Indochina, OD700, 3 h (AID 1156). Conditions: higher = more signal, called active from +8 up or from −8 down.
Assay [6] can be described thus: PSAC antagonists in infected red cells, primary screen, cell-based, P. falciparum Indochina, OD700, 18 h (AID 1157). Conditions: P. falciparum Indochina infected erythrocytes, osmotic lysis OD700, 18 h; higher = more signal, called active from +8 up or from −8 down.
The nature of assay [7]: modulators of S6 phosphorylation in cells, primary screen, cell-based, A549, cytoblot, luminescence, serum-stimulated (AID 1158).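 Also: serum-stimulated A549 lung adenocarcinoma cells; signal is phosphorylated S6 detected by cytoblot immunostaining with HRP secondary.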 Conditions: A549 phospho-S6 cytoblot, 5 h, higher = more signal.
The target of assay [8] is NADPH oxidase 2 (Homo sapiens) (UniProt P04839). The experiment in a line: NOX2-dependent H2O2 signal modulators, primary screen, NOX inhibitor project, cell-based, HEK293-NOX2, PMA-stimulated, Amplex Red fluorescence (AID 1159). Also: test concentration not given here. To be noted: 45 min, higher = more signal, called active from +8 up or from −8 down.
The target in assay [9] is NADPH oxidase 4 (Homo sapiens) (UniProt Q9NPH5). The experiment in a line: NOX4-dependent H2O2 signal modulators, primary screen, NOX inhibitor project, cell-based, HEK293-NOX4, tetracycline-induced, Amplex Red fluorescence (AID 1160). To be noted: 45 min, higher = more signal, called active from +8 up or from −8 down.
Assay [10] has as its target NADPH oxidase 5 (Homo sapiens) (UniProt Q96PH1). The experiment in a line: NOX5-dependent H2O2 signal modulators, primary screen, NOX inhibitor project, cell-based, HEK293-NOX5, Amplex Red fluorescence (AID 1161). Conditions: HEK293-NOX5, ionomycin, 45 min, higher = more signal.
Assay [11] in a line: A549 cell viability effects, profiling panel, calcein-AM fluorescence, 48 h, basal (AID 1162). Also: test concentration not given here. Conditions: higher = more signal.
Assay [12] is described as follows: adipocyte viability effects, profiling panel, cell-based, 3T3-L1 adipocytes, calcein-AM fluorescence, 48 h, basal (AID 1163). Also: test concentration not given here. To be noted: 3T3-L1 adipocytes viability, higher = more signal.
Assay [13] in a line: HepG2 cell viability effects, profiling panel, calcein-AM fluorescence, 48 h, basal (AID 1164). Also: test concentration not given here. To be noted: higher = more signal.
Assay [14] can be described thus: MM1S cell viability effects, profiling panel, calcein-AM fluorescence, 48 h, basal (AID 1165).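 Also: viability of MM1S multiple myeloma cells under basal unstimulated conditions; test concentration not given here.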 To be noted: higher = more signal.
Assay [15] is described as follows: basal RPMI8226 viability, no added stimulus, profiling panel, cell-based, calcein-AM fluorescence, 48 h, PK04 Diversity Set (AID 1166).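 Also: cells grown under basal conditions without added stimulus; test concentration not given here.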 Conditions: RPMI8226 myeloma viability, higher = more signal.
Assay [16] is described as follows: basal HepG2 mitochondrial membrane potential changes, profiling panel, cell-based, JC-1 fluorescence, 24 h, 100 nL compound (AID 1167). Also: test concentration not given here. Conditions: higher = more signal.
Assay [17] can be described thus: basal 3T3-L1 adipocyte mitochondrial potential changes, profiling panel, cell-based, JC-1 fluorescence, 3T3-L1 adipocytes, 24 h, 100 nL compound (AID 1168). Also: test concentration not given here. To be noted: JC-1 mitochondrial fluorescence, higher = more signal, called active from +8 up or from −8 down.
Assay [18] can be described thus: basal RPMI8226 mitochondrial membrane potential changes, profiling panel, cell-based, JC-1 fluorescence, 24 h, 100 nL compound (AID 1169). Also: test concentration not given here. To be noted: RPMI8226 myeloma, JC-1 mitochondrial potential fluorescence, higher = more signal.
Assay [19] in a line: basal MM1S mitochondrial membrane potential changes, profiling panel, cell-based, JC-1 fluorescence, 24 h, 100 nL compound (AID 1170). Also: test concentration not given here. To be noted: higher = more signal.
Assay [20] in a line: A549 lung cancer cell viability effects, profiling panel, resazurin fluorescence, 24 h, PK04 Diversity Set (AID 1171). Also: test concentration not given here. To be noted: higher = more signal, called active from +8 up or from −8 down.

Calls of active or inactive are those of the source.

Sequence of NADPH oxidase 4 (Homo sapiens) (Q9NPH5 whole entry, looked up): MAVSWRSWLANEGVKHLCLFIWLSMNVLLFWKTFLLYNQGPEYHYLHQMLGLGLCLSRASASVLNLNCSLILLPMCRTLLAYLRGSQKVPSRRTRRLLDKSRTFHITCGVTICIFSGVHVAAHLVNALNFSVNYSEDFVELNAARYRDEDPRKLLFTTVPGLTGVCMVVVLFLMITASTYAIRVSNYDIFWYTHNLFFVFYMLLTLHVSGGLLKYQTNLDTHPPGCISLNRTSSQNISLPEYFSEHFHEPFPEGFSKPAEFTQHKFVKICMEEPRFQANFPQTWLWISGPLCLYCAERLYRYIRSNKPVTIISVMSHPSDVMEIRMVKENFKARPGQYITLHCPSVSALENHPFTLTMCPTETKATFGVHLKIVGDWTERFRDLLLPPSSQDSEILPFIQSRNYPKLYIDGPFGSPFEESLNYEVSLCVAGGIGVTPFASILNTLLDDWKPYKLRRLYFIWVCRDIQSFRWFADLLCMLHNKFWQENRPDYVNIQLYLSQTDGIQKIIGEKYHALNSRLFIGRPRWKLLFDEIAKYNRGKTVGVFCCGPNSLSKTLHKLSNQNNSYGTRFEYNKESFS
Sequence of NADPH oxidase 2 (Homo sapiens) (P04839 whole entry, looked up): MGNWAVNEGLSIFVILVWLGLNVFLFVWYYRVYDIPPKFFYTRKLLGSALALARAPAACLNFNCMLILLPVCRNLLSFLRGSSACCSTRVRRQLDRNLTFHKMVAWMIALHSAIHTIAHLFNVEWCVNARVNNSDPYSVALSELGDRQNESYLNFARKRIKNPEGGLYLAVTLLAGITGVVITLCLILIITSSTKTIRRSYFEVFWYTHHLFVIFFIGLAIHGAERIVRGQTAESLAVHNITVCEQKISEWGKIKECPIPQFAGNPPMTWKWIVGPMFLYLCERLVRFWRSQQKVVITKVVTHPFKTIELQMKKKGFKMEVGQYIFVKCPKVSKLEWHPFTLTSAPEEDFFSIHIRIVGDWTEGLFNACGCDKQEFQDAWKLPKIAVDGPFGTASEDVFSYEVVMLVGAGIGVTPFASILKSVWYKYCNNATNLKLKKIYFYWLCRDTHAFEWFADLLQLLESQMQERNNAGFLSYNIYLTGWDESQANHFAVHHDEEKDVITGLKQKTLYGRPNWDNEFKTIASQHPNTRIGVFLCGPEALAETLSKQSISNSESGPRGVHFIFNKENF
Sequence of NADPH oxidase 5 (Homo sapiens) (Q96PH1 whole entry, looked up): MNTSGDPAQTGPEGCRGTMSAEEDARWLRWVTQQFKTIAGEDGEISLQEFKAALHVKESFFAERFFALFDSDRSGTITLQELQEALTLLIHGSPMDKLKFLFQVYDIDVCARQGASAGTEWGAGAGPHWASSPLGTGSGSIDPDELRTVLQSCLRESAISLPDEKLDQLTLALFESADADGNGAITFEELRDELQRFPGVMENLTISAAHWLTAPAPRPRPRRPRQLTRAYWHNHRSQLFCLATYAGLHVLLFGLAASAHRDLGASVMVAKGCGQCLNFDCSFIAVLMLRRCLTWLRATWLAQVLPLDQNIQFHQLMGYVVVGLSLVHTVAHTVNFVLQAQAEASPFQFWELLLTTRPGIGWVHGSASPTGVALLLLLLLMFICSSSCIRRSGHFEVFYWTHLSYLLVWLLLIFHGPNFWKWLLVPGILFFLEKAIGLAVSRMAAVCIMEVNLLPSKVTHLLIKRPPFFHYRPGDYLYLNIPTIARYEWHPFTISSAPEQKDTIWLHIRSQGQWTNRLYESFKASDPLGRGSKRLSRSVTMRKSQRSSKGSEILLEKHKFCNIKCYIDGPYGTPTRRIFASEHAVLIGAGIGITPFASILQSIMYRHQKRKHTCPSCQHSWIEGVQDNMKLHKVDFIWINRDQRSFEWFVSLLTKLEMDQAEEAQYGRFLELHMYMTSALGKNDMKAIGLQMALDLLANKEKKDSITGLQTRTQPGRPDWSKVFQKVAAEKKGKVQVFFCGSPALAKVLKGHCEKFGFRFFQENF

As for `O=C1c2ccccc2[C@@]2(Cc3ccccc3N(Cc3ccccc3)C2=O)[C@H](c2ccc(CO)cc2)N1Cc1ccccc1`, the z-score in assay [1] is -0.757 (inactive); in assay [3], -0.0384 (inactive); in assay [4] it was 0.0732 (inactive); in assay [5], 0.0046 (inactive); in assay [6] it was -0.11 (inactive); in assay [7], 0.244. Also, the z-score was 0.0584 (inactive) in [8]; 0.572 (inactive) in assay [9]; -0.107 in assay [10]; -0.574 in assay [11]; -0.269 in assay [12]; -0.643 in assay [13]. Besides, the z-score was 0.0744 in assay [14]; -0.851 in assay [15]; -0.0723 in [16]; -0.271 (inactive) in [17]; 0.167 in assay [18]; -0.353 in assay [19]. Further, the z-score in assay [20] is -0.381 (inactive). The molecule also came in with a composite z-score in assay [2] of -0.147.
For the molecule `CCOC(=O)C1=CC[C@@H](c2ccccc2)N(S(=O)(=O)c2ccc(C)cc2)[C@H]1C#N`, the z-score in assay [1] is -0.355 (inactive); in assay [3], 2.97 (inactive); in assay [4], 1.91 (inactive); in assay [5], -0.157 (inactive); in [6] it was 0.999 (inactive); in [7], -0.769. For the same molecule, the z-score in [8] is 0.426 (inactive); in assay [9], 0.122 (inactive); in assay [10], -0.116; in assay [11], -0.97; in assay [12], -0.84; in [13], -0.139. Besides, the z-score is -3.21 in assay [14]; -2.32 in [15]; -0.858 in assay [16]; -1.04 (inactive) in assay [17]; -0.441 in assay [18]; -2.33 in [19]. Besides, the z-score in assay [20] is 0.172 (inactive). Besides, the composite z-score in [2] was -0.081.
On to `COC(=O)[C@H](Cc1ccc(O)cc1)N1CC2=CCCC=C[C@@H]2[C@H]1[C@H](O)Cc1ccccc1`, for which the z-score in assay [1] was 1.42 (inactive); in [3] it was 3.23 (inactive); in [4], -1.53 (inactive); in [5] it was -0.241 (inactive); in [6], -2.05 (inactive); in [7], 0.814. In addition, the z-score in assay [8] was 0.63 (inactive); in assay [9] it was -3.8 (inactive); in assay [10], -2.8; in assay [11], 0.852; in [12] it was 0.308; in assay [13], -0.231. The z-score in assay [14] was -3.12; in assay [15], -0.833; in assay [16], -1.68; in [17] it was -0.501 (inactive); in assay [18], -0.521; in assay [19], -1.58. In addition, in assay [20], the z-score was 0.481 (inactive). This molecule came in with a composite z-score in assay [2] of -0.149.
Take `C=CCC(OC(C)=O)[C@@H]1[C@@H](N(Cc2ccc(-c3cccc(C(F)(F)F)c3)o2)C(=O)c2cccc3ccccc23)c2cc(OCCCO)ccc2N1C(=O)c1ccc2ccccc2c1` (stereo not given in full): the z-score was -0.0766 (inactive) in assay [1]; 0.785 (inactive) in [3]; 0.434 (inactive) in assay [4]; 2.22 (inactive) in assay [5]; 0.286 (inactive) in [6]; 0.813 in assay [7]. Further, the z-score in assay [8] was -2.13 (inactive); in assay [9] it was -1.74 (inactive); in assay [10] it was -1.76; in assay [11] it was 0.281; in [12], 2.03; in assay [13] it was 0.723. The z-score in [14] was -0.21; in assay [15], -1.99; in [16], 2.7; in [17], -0.689 (inactive); in assay [18] it was -0.556; in [19] it was -0.102. Moreover, the z-score in assay [20] was -0.453 (inactive). The molecule further registered a composite z-score in assay [2] of 0.179.
Take `O=C1N(CCS(=O)(=O)c2ccccc2)c2ccccc2[C@@H]2OC(c3ccc(OCCCO)cc3)=N[C@]12CCS(=O)(=O)c1ccccc1`: the z-score in [1] is -0.927 (inactive); in assay [3], 28.2 (active); in assay [4], 23.7 (active); in [5], 1.18 (inactive); in assay [6], 3.96 (inactive); in assay [7], -0.47. The z-score in assay [8] is 0.678 (inactive); in [9], 2.42 (inactive); in [10] it was 2.43; in [11], 0.762; in assay [12], 0.675; in assay [13] it was -0.136. The z-score in assay [14] is -1.68; in assay [15], -0.104; in assay [16], -1.04; in assay [17] it was 1.48 (inactive); in [18], -0.845; in assay [19] it was -0.774. The z-score in assay [20] was 0.967 (inactive). Moreover, the composite z-score in assay [2] is 0.677.
Turning to `C=CC[C@@]12N=C(c3ccc(OCCCO)cc3)O[C@@H]1c1ccccc1N(Cc1ccccc1)C2=O`, the z-score in [1] is 1.04 (inactive); in [3], 31.3 (active); in [4] it was 28.1 (active); in [5], 3.1 (inactive); in assay [6], 2.31 (inactive); in assay [7], -0.0677. The z-score in assay [8] was -0.812 (inactive); in assay [9] it was -0.091 (inactive); in assay [10], -1.59; in [11], -0.395; in [12], 0.555; in assay [13], -1.48. Also, the z-score in assay [14] is -3.4; in [15], -4.23; in assay [16] it was 0.394; in assay [17], 2.91 (inactive); in assay [18] it was -1.25; in assay [19], -0.934. Also, the z-score in assay [20] was -1.1 (inactive). This molecule showed a composite z-score in [2] of 1.47.
As to `CO[C@H]1O[C@H](CO)[C@@H](OC(=O)Nc2ccc3c(c2)OCO3)[C@@H]2OC(=O)[C@@H](Cc3ccccc3)C/C=C/C[C@H](Cc3ccccc3)C(=O)O[C@@H]12`, the z-score is 0.239 (inactive) in [1]; 2.93 (inactive) in [3]; 0.825 (inactive) in [4]; 0.0814 (inactive) in [5]; 1.09 (inactive) in assay [6]; 0.401 in assay [7]. Moreover, the z-score was -0.895 (inactive) in assay [8]; -0.162 (inactive) in assay [9]; -1.47 in assay [10]; 1.9 in assay [11]; -2.78 in assay [12]; 0.843 in assay [13]. Further, the z-score was -0.69 in assay [14]; -0.197 in assay [15]; 0.186 in [16]; 0.912 (inactive) in [17]; -0.469 in assay [18]; -0.897 in assay [19]. Besides, the z-score in assay [20] was -1.64 (inactive). The composite z-score in [2] amounted to 0.12.
Regarding `CN(C)CCCC[C@@H]1NC(=O)[C@H]2C[C@@H](C(=O)O)[C@@H](c3cccc(OCCO)c3)N2C1=O`, the z-score was 0.0804 (inactive) in assay [1]; 7.58 (inactive) in assay [3]; 0.945 (inactive) in assay [4]; -5.21 (inactive) in assay [5]; 0.424 (inactive) in assay [6]; 0.479 in [7]. For the same molecule, the z-score in assay [8] is -2.73 (inactive); in assay [9] it was -3.04 (inactive); in [10], -1.4; in assay [11] it was -0.17; in [12], 0.174; in [13] it was 0.41. The z-score in [14] was -3.21; in [15], 0.584; in assay [16], 0.773; in [17] it was -0.829 (inactive); in assay [18], -0.786; in assay [19], -0.713. Further, in assay [20], the z-score was 0.618 (inactive). The molecule also returned a composite z-score in [2] of 0.393.
On to `C=CCC(OC(C)=O)[C@@H]1[C@@H](N(Cc2ccc(-c3cccc(C(F)(F)F)c3)o2)C(=O)Cc2ccc(OC)cc2)c2cc(OCCCO)ccc2N1C(=O)c1ccc2ccccc2n1` (stereo not given in full), for which the z-score was -0.797 (inactive) in assay [1]; 0.83 (inactive) in [3]; 0.74 (inactive) in assay [4]; 0.959 (inactive) in assay [5]; 0.289 (inactive) in [6]; 0.342 in assay [7]. Further, the z-score was -0.236 (inactive) in [8]; -1.23 (inactive) in [9]; -1.45 in assay [10]; -0.0093 in assay [11]; 0.341 in assay [12]; 0.279 in [13]. In addition, the z-score in assay [14] was -1.2; in assay [15], -2.3; in [16] it was 2.12; in assay [17], 0.253 (inactive); in assay [18] it was -0.616; in assay [19], 1.42. Also, in assay [20], the z-score was -1.25 (inactive). In addition, the composite z-score in [2] was -0.0046.

(Values after PubChem BioAssay.)
